Assay outcomes as filed in PubChem.
Rows were chosen to be rich in hits. Some 0.79% of all compounds tested hit in one or more screens of this group.
iPSC survival up: enhancers of human iPSC single-cell survival; 360,000 compounds, 0.044% hits; survival enhancement, % at 20 µM; hiPSC single-cell survival, ATPlite luminescence; 100% = ROCK inhibitor wells, 0% = DMSO; AID 602274; in the data active = survival enhancement above about 18%;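 also: cells exposed to compounds for 16 hours before the ATP read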
HDAC3 inh: inhibitors of human histone deacetylase 3 | O15379 | recombinant HDAC3, fluorogenic peptide/trypsin coupled, fluorescence | inhibition, % at 8.3 µM | 320,000 compounds, 0.15% hits; in the data active = inhibition above about 26%, passing the limit was not always enough; inconclusive = no clear call, values can overlap the other calls
Target sequence (O15379 whole entry, looked up): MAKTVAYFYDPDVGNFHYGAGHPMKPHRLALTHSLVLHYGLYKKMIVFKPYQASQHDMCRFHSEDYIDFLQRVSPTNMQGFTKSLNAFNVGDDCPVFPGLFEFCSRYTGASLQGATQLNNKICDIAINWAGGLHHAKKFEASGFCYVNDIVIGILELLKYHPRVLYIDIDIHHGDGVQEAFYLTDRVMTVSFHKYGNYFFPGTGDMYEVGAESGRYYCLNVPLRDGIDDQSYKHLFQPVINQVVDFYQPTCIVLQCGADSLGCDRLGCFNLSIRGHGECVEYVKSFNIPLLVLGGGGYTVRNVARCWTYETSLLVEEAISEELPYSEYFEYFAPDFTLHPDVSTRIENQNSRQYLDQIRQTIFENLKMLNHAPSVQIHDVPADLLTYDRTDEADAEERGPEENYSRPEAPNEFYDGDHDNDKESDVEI
LANA-H2A inh: blocks KSHV LANA binding to histone H2A/H2B; inhibition, % (test concentration not listed); 320,000 compounds, 0.6% hits; AID 2629; Q9QR71; cell-free LANA-H2A/H2B peptide, fluorescence polarization; in the data active = inhibition mostly above about 10%, no sharp cut-off; inactive = mostly below about 6.7%
DAGLB inh: diacylglycerol lipase beta (human) inhibition; Q8NCG7; 340,000 compounds, 0.059% hits; inhibition, % at 5.17 µM; HEK293T DAGLB membrane lysate, EnzChek fluorogenic substrate; AID 504411; in the data active = inhibition above about 34%;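 also: 0% = enzyme with vehicle and 100% = wells lacking enzyme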
Starred values were filed as active, the others as inactive; ? = inconclusive; / = not tested or not shown; + = active, no number; ! = repeats disagree.

SMILES	iPSC survival up	HDAC3 inh	LANA-H2A inh	DAGLB inh
CN(C(=O)Oc1cccc2ccccc12)C1C=CCC1 (stereo unspecified)	2	/	/	-11
N#CC1c2ccccc2-n2nncc2CN1Cc1cc(Cl)cc(Cl)c1 (stereo unspecified)	-1	/	/	-8
Fc1ccc(C(OCCN2CCCC2)c2ccc(F)cc2)cc1	-1	-7	1	-1
CCOC(=O)C1SC2(C(F)(F)F)CC1(O)c1c(C)cc(C)nc1O2 (stereo unspecified)	2	44*	2	2
CCOC(=O)Cc1csc(NC(=O)c2c(O)c3ccccc3n(CCC(C)C)c2=O)n1	-3	2	15*	1
Cc1ccccc1N	0	5	-1	-2
Nc1ccc2nonc2c1[N+](=O)[O-]	0	1	29*	-15
C=CC(=O)NCNC(=O)C=C	2	2	10*	1
CC(C)Oc1cccc(NC(=O)c2cccn(Cc3ccc4c(c3)OC(F)(F)O4)c2=O)c1	-1	34*	0	4
CC(=O)CCC(C)=O	4	2	+	-2
C[N+]1(C)[C@@H]2CC[C@H]1CC(OC(=O)C(CO)c1ccccc1)C2 (stereo partly specified)	1	3	37*!	2
Cc1ccccc1-n1c(/C=C/c2ccccn2)nc2ccccc2c1=O	0	0	3	-12
Cc1ccccc1-n1c(O)c(/C=C2/C(c3ccccc3)=Nc3ccccc32)c(=O)[nH]c1=O	2	?	-1	-1
Cc1cc(C(=O)OCC(=O)Nc2ccc(F)cc2F)c(C)n1C1CC1	2	-2	146*	-9
CCOC(=O)[C@]12Cc3cc(OC)ccc3[C@H]1N(C(C)C)C(=O)c1cc(OC)ccc12	-1	/	/	/
COc1ccc(-n2nnnc2C(c2cccc3ccccc23)N2CCC3(CC2)C(=O)NCN3c2ccccc2)cc1 (stereo unspecified)	1	/	/	/
CCCCCN1C(=O)c2cc(OC)ccc2[C@@]2(C(=O)OCC)Cc3cc(Cl)ccc3[C@@H]12	-2	/	/	/
C[N+]1(C)C2CCC1CC(OC(=O)C(CO)c1ccccc1)C2 (stereo unspecified)	0	-2	-2	0
c1ccc2c(c1)CN(Cc1ccc3c(c1)OCO3)Cc1cnnn1-2	-1	/	/	2
COP(=S)(OC)SCN1C(=O)c2ccccc2C1=O	4	/	23*	-3
CN1Cc2cnnn2-c2ccccc2C1C#N (stereo unspecified)	40*	/	/	-3
Nc1c(Br)cc([N+](=O)[O-])cc1[N+](=O)[O-]	-2	-1	26*	0
CCCOc1ccc(C(C)=O)cc1Cc1c(O)[nH]c(=S)[nH]c1=O	-1	-6	16*	-2
CC[C@@H]1C=CC=CC[C@H](C)[C@@H](O)[C@@H](C)C(=O)[C@H](C)[C@@H](O)[C@H](C)C(=O)[C@H](C)[C@@H](O)[C@H](C)C=CC(=O)O[C@H]2[C@@H](C)[C@@H](CC1)O[C@@]1(CC[C@@H](C)[C@@H](C[C@H](C)O)O1)[C@@H]2C	/	50*	-2	/
COc1ccc(-n2c(O)c(C=NCCCn3ccnc3)c(=O)[nH]c2=O)cc1	-3	1	2	0
SMILES	iPSC survival up	HDAC3 inh	LANA-H2A inh	DAGLB inh
Cc1c(NS(=O)(=O)c2ccccc2)ccc([N+](=O)[O-])c1Cl	-1	/	/	7
COC(=O)C1=C(c2cc3ccccc3s2)C[C@@H]2CC[C@H]1N2C	-3	2	0	-4
CC(=O)OC1C(O)C2=C3C4(C)C1C(C)(C)C(=O)CC4C3(O)C(OC(C)=O)C1(CC1C)C2=O (stereo unspecified)	-5	/	/	/
C/C=C/c1ccc2c(c1)OCO2	5	6	11*	-1
C=C(C)[C@@]12OC3(c4ccccc4)O[C@@H]1C1[C@@H]4O[C@]4(CO)[C@@H](O)[C@]4(O)C(=O)C(C)=C[C@H]4[C@@]1(O3)[C@H](C)[C@H]2OC(=O)/C=C/C=C/c1ccccc1 (stereo partly specified)	42*	12	-3	-5
Clc1cccc(N2Cc3cc(-c4ccccc4)ccc3-n3nncc3C2)c1	-2	/	/	/
Cc1cc(C(=O)OCC(=O)Nc2ccccc2F)c(C)n1C1CC1	0	/	/	-2
CCOC(=O)[C@]12Cc3cc4ccccc4cc3[C@H]1N(Cc1ccccc1)C(=O)c1ccccc12	-1	/	/	/
COc1ccc(-n2c(O)c(/C=C3\C=Nc4ccc(Br)cc43)c(=O)[nH]c2=O)cc1	0	1	13*	1
C=CCN1Cc2ccccc2-n2nncc2C1	-1	/	/	/
CC(C(=O)Nc1ccc(Br)cc1C(=O)c1ccccc1)N1CCCCC1 (stereo unspecified)	4	0	0	-14
Cc1cc(OCCCC(=O)NCc2cccs2)ccc1Cl	2	6	23*	-12
Cc1cc(C)c(C(=O)N2CCC3(CC2)OCCO3)c(C)c1	0	11	28*	-1
CC(C(=O)c1c[nH]c2ccccc12)N1CCSCC1 (stereo unspecified)	5	-5	23*	0
O=C1NCN(c2ccccc2)C12CCN(C(c1ccccc1)c1nnnn1C1CCCC1)CC2 (stereo unspecified)	0	/	/	/
O=[N+]([O-])c1ccc(Cl)c(Cl)c1Cl	-1	-1	24*	-2
Cc1cc(OCC(=O)NCc2ccncc2)c2c3c(c(=O)oc2c1)CCC3	0	-6	16*	1
Cc1ccc(N)c(C)c1	-1	1	37*	-1
Cc1cc(C(=O)N2CCC3(CC2)OCCO3)cs1	0	-1	1	-3
CC(=O)OCC12CC(OC(=O)CC(C)C)C(C)=CC1OC1C(O)C(OC(C)=O)C2(C)C12CO2 (stereo unspecified)	-1	/	/	-4
Cc1ccccc1N1C(=O)/C(=C/c2ccco2)C(=O)NC1=S	/	1	26*	/
Cc1cccc(-n2c(O)c(/C=C3/C(c4ccccc4)=Nc4ccccc43)c(=O)[nH]c2=O)c1	0	-2	86*	0
Fc1ccc(C(OCCN2CCCC2)c2ccc(Br)cc2)cc1 (stereo unspecified)	-4	4	13*	1
O=C(Nc1cccc(C(F)(F)F)c1)c1cccn(Cc2ccc3c(c2)OC(F)(F)O3)c1=O	2	-1	4	-7
Cc1ccc(-n2c(O)c(C=NCCCn3ccnc3)c(=O)[nH]c2=O)cc1	0	-6	13*	3
SMILES	iPSC survival up	HDAC3 inh	LANA-H2A inh	DAGLB inh
CS(=O)(=O)N1Cc2cnnn2-c2ccccc2C1C#N (stereo unspecified)	1	/	/	-1
CCC/C=N/O	0	3	32*	-1
CC1=C(O)C(=O)C=C2C1=CC=C1C2(C)CCC2(C)C3CC(C)(C(=O)O)CCC3(C)CCC12C (stereo unspecified)	-3	/	/	18
O=C(CCN1CCCCC1)Nc1ccc(Br)cc1C(=O)c1ccccc1	0	0	19*	3
CCOc1ccc(C(C)=O)cc1Cc1c(O)[nH]c(=S)[nH]c1=O	-1	7	0	0
CN1C2CCC1/C(=C/c1ccccn1)C(=O)/C2=C\c1ccccn1	34*	7	5	-5
